Data: PubChem BioAssay (NCATS)
Records with an inconclusive call do not appear. Activity calls are given as the source filed them. The call rests on the fitted dose curve; in most records, active means well fitted curve in the direction sought with a large enough effect; inconclusive means small, poorly fitted or top-dose-only effect, or another doubt; inactive means no such curve, though single readings can be large; an effect the other way counts as inactive or inconclusive.

Columns and labels:
[1] = molecular target: Glutathione peroxidase 1 (Homo sapiens) (UniProt P07203); assay: Primary qHTS Assay for Inhibitors of Recombinant Selenoprotein Glutathione Peroxidase 1 (GPX1) (AID 1845191); further: nearly all actives have a fitted effect of over 65% in size; on activity, negative = inhibition: on the % scale 0 is the no-effect control and ±100 the full control effect
Outline: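 GPX1 10 nM, GR 100 nM, GSH 1 mM, NADPH 0.5 mM, CHP 0.5 mM (final). 30-min cpd preincubation, RT. Ex340/Em450 read t=0, t=15 min.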

[2] = molecular target: Phospholipid hydroperoxide glutathione peroxidase GPX4 (Homo sapiens) (UniProt P36969); assay: Primary qHTS Assay for Inhibitors of Recombinant Selenoprotein Glutathione Peroxidase 4 (GPX4) (AID 1845192); further: nearly all actives have a fitted effect of over 65% in size; on activity change, negative = inhibition: series mostly up to about 50 µM; on the % scale 0 is the no-effect control and ±100 the full control effect
Outline: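 qHTS, GR-coupled: GPX4 200 nM + cpd 30 min RT → GSH 1 mM, NADPH 0.5 mM, GR 100 nM → CHP 0.5 mM start; fluor 340/450 at t0 and t15 min; no-enzyme wells as control.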

[3] = molecular target: Luciferin 4-monooxygenase (Photinus pyralis) (UniProt P08659); assay: Primary firefly luciferase (FLuc) qHTS assay for identification of artifact compounds. (AID 1845220); further: nearly all actives have a fitted effect of over 60% in size;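 on activity change, negative = inhibition: series mostly up to about 54 µM; plate controls were DMSO vehicle for no effect and no enzyme for full effect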
Outline: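 In this counter-screen for luciferase artifacts, test compounds met substrate (10 uM each luciferin and ATP) before 10 nM enzyme started the reaction. Light output was measured 5 min later.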

[4] = Primary fluorescence-based thiol-reactive (MSTI) qHTS assay for identification of artifact compounds. (AID 1845221);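 further: series mostly up to about 54 µM; thiol-reactive compounds lower the probe fluorescence signal; nearly all actives have a fitted effect of over 65% in size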
Outline: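 One-hour, room-temperature, dark incubation of compound with 4 uM MSTI in PBS (pH 7.4, 2% DMSO) precedes a fluorescence read at 525 nm excitation, 598 nm emission; Hill-equation fitting yields concentration-response values.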

[5] = test system: Nanoluciferase (engineered Oplophorus gracilirostris luciferase); assay: Primary Nanoluciferase (NLuc) qHTS assay for identification of artifact compounds. (AID 1845222);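 further: NLuc secreted into diluted conditioned medium of S16 cells; series mostly up to about 54 µM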
Outline: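 Using secreted nanoluciferase in S16 culture medium (0.22 um filtered, 1:55 dilution), compounds were preincubated 15 min at RT. Signal was generated with Nano-Glo reagent (1:100) over 5 min.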

[6] = Primary redox qHTS assay for identification of artifact compounds. (AID 1845223);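 further: 0% = DMSO and 100% = reference compound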
Outline: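 Redox-cycling detection via DTT (250 uM final) oxidation coupled to Amplex Red (25 uM)/HRP (250 mU/mL) in HBSS. 15 min preincubation plus 30 min after DTT, room temperature. Ex/Em 525/598 nm; 4-parameter Hill fit against DMSO and 10 uM DA3003.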

Phospholipid hydroperoxide glutathione peroxidase GPX4 (Homo sapiens), sequence (P36969 whole entry, looked up): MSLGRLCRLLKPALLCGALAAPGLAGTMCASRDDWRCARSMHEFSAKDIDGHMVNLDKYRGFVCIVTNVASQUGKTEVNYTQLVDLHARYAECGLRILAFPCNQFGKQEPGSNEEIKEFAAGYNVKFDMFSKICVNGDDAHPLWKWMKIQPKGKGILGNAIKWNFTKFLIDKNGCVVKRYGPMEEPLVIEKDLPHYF
Glutathione peroxidase 1 (Homo sapiens), sequence (P07203 whole entry, looked up): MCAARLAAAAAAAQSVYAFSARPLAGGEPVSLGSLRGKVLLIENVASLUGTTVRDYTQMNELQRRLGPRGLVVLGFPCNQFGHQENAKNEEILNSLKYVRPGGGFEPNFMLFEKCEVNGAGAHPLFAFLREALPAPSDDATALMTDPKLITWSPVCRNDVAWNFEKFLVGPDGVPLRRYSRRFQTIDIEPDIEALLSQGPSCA

CC(C)(C)c1cc(Br)cc([C@H](CC(=O)O)NC(=O)CNC(=O)c2cc(O)cc(NC3=NCC(O)CN3)c2)c1 (stereo not given in full)
inactive: Potency [1] | Potency [2] | Potency [3] | Potency [4] | Potency [5] | Potency [6]

CC1=C(C)C(=O)OC(C(C)C2CCC3C4C5OC5C5(O)CC(OC6OC(CO)C(OC7OC(C)C(O)C(O)C7O)C(O)C6O)CC(O)C5(C)C4CCC23C)C1 (stereo not given)
inactive: Potency [1] | Potency [2] | Potency [3] | Potency [4] | Potency [5] | Potency [6]

CC(C)CCC(=O)CC1c2ccccc2C(=O)N1c1ccc2ccc(Cl)nc2n1 (stereo not given)
inactive: Potency [1] | Potency [2] | Potency [3] | Potency [4] | Potency [5] | Potency [6]

CC1(C)CC[C@]2(C(=O)O[C@@H]3O[C@H](CO[C@@H]4O[C@H](CO)[C@@H](O)[C@H](O)[C@H]4O[C@@H]4O[C@H](CO)[C@@H](O)[C@H](O)[C@H]4O)[C@@H](O)[C@H](O[C@@H]4O[C@H](CO)[C@@H](O)[C@H](O)[C@H]4O)[C@H]3O)CC[C@]3(C)C(=CCC4[C@@]5(C)CC[C@@H](O)[C@@](C)(C(=O)O[C@@H]6O[C@H](CO)[C@@H](O)[C@H](O)[C@H]6O)C5CC[C@]43C)[C@@H]2C1 (stereo not given in full)
inactive: activity, negative = inhibition [1] -10.6% [at 9.52 µM] | outcome [2] inactive [at 9.73 µM] | activity change, negative = inhibition [3] 2.91% [at 11.6 µM] | activity change, negative = thiol reactive [4] 344% [at 11.5 µM] | activity, negative = inhibition [5] 2% [at 11.6 µM] | redox activity (% of DA3003) [6] 5.34% [at 11.5 µM]

CC(C)=CCC[C@](C)(O)[C@H]1CC[C@]2(C)[C@@H]1[C@H](O)CC1[C@@]3(C)CC[C@H](O)C(C)(C)C3[C@@H](O[C@@H]3O[C@H](CO)[C@@H](O)[C@H](O)[C@H]3O[C@@H]3OC[C@@H](O)[C@H](O)[C@H]3O)C[C@]12C (stereo not given in full)
inactive: Potency [1] | Potency [2] | Potency [3] | Potency [4] | Potency [5] | Potency [6]

COc1cc(O)c2c(c1)C1=C[C@H](O)[C@@H](O)C[C@]1(C)OC2=O
inactive: Potency [1] | Potency [2] | Potency [3] | Potency [4] | Potency [5] | Potency [6]

CC1(C)CC[C@]2(C(=O)O[C@@H]3O[C@H](CO)[C@@H](O)[C@H](O)[C@H]3O)CC[C@]3(C)C(=CCC4[C@@]5(C)C[C@@H](O)[C@H](O)[C@](C)(C(=O)O)C5CC[C@]43C)C2C1O (stereo not given in full)
inactive: Potency [1] | Potency [2] | Potency [3] | Potency [4] | Potency [5] | Potency [6]

CC(=O)NC[C@H]1CN(c2ccc(N3CCN(C(=O)CO)CC3)c(F)c2)C(=O)O1
inactive: Potency [1] | Potency [2] | Potency [3] | Potency [4] | Potency [5] | Potency [6]

N[C@H]1Cc2ccccc2N(O)C1=O
inactive: Potency [1] | Potency [2] | Potency [3] | Potency [4] | Potency [5] | Potency [6]

NC1CCCCN(c2c(F)cc3c(=O)c(C(=O)O)cn(C4CC4)c3c2Cl)C1 (stereo not given)
inactive: Potency [1] | Potency [2] | Potency [3] | Potency [4] | Potency [5] | Potency [6]
